Reference: PubChem BioAssay AID1159580 (chemical genetic matrix, 2015)
Values joined by “and” are separate entries in the source; they are usually repeats but may differ in a detail not shown here. Equal entries are not always repeated. About 2,000 (36%) of roughly 5,500 compounds were called active. Roughly 18% stayed inconclusive and do not appear here. Some of the results follow. A number with no mark means an inactive call. Cut-off read from the data, not from the text of the source: active = normalized growth mostly below about 0.91 (no sharp cut-off); inconclusive = no clear call, values can overlap the other calls; inactive = mostly above about 0.92.

Experiment: chemical genetic growth profiling, strain panel (AID 1159580);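 note: tested at 20 µM; growth read once vehicle control cultures reached saturation at 30 °C; 1 = growth at the plate median or of vehicle wells; lower values mean less growth of the strain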
Conditions: S. cerevisiae deletion strains, growth OD

COc1cc(C/C=C/c2ccccc2)c(OC)cc1O
normalized growth (locus YAL013W, strain DEP1, hits give low values): 0.989
normalized growth (locus YAL021C, strain ccr4, hits give low values): 0.901 (active)
normalized growth (locus YAL026C, strain drs2, hits give low values): 0.936
normalized growth (locus YAL030W, strain snc1, hits give low values): 0.956
normalized growth (locus YBL061C, strain skt5, hits give low values): 0.964
normalized growth (locus YBR009C, strain hhf1, hits give low values): 0.969
normalized growth (locus YBR021W, strain FUR4, hits give low values): 1.04
normalized growth (locus YBR023C, strain chs3, hits give low values): 0.95
normalized growth (locus YBR171W, strain sec66, hits give low values): 0.962
normalized growth (locus YBR229C, strain ROT2, hits give low values): 0.979
normalized growth (locus YBR231C, strain swc5, hits give low values): 0.942
normalized growth (locus YBR279W, strain paf1, hits give low values): 0.95
normalized growth (locus YCL011C, strain gbp2, hits give low values): 0.936
normalized growth (locus YCL016C, strain dcc1, hits give low values): 0.944
normalized growth (locus YCL029C, strain bik1, hits give low values): 0.962
normalized growth (locus YCL061C, strain MRC1, hits give low values): 0.967
normalized growth (locus YCL069W, strain vba3, hits give low values): 0.98
normalized growth (locus YCR088W, strain abp1, hits give low values): 0.958
normalized growth (locus YDL005C, strain med2, hits give low values): 0.948
normalized growth (locus YDL035C, strain GPR1, hits give low values): 1.04
normalized growth (locus YDL040C, strain nat1, hits give low values): 0.973
normalized growth (locus YDL074C, strain BRE1, hits give low values): 1.01
normalized growth (locus YDL101C, strain DUN1, hits give low values): 0.951
normalized growth (locus YDL185W, strain tfp1, hits give low values): 0.932
normalized growth (locus YDL192W, strain arf1, hits give low values): 0.982
normalized growth (locus YDR001C, strain nth1, hits give low values): 0.966
normalized growth (locus YDR069C, strain doa4, hits give low values): 0.943
normalized growth (locus YDR101C, strain arx1, hits give low values): 1.03
normalized growth (locus YDR137W, strain rgp1, hits give low values): 0.939
normalized growth (locus YDR159W, strain sac3, hits give low values): 1
normalized growth (locus YDR162C, strain NBP2, hits give low values): 0.993
normalized growth (locus YDR195W, strain ref2): 1
normalized growth (locus YDR297W, strain sur2, hits give low values): 0.955
normalized growth (locus YDR318W, strain mcm21, hits give low values): 0.989
normalized growth (locus YDR334W, strain swr1, hits give low values): 0.941
normalized growth (locus YDR335W, strain msn5, hits give low values): 0.95
normalized growth (locus YDR388W, hits give low values): 0.947
normalized growth (locus YDR392W, strain spt3, hits give low values): 0.721 (active)
normalized growth (locus YDR502C, strain sam2, hits give low values): 0.964
normalized growth (locus YEL003W, strain gim4, hits give low values): 0.959
normalized growth (locus YEL037C, strain rad23, hits give low values): 0.958
normalized growth (locus YEL061C, strain CIN8 (second series), hits give low values): 0.96
normalized growth (locus YEL061C, strain CIN8, hits give low values): 0.968
normalized growth (locus YER015W, strain faa2, hits give low values): 0.935
normalized growth (locus YER016W, strain bim1, hits give low values): 0.961
normalized growth (locus YER110C, hits give low values): 0.924
normalized growth (locus YER111C, strain swi4, hits give low values): 0.978
normalized growth (locus YER155C, strain BEM2 (second series), hits give low values): 0.915
normalized growth (locus YER155C, strain BEM2, hits give low values): 0.96
normalized growth (locus YER167W, strain BCK2, hits give low values): 0.968
normalized growth (locus YFR010W, strain ubp6, hits give low values): 0.944
normalized growth (locus YGL078C, strain dbp3, hits give low values): 0.994
normalized growth (locus YGL086W, strain mad1, hits give low values): 0.986
normalized growth (locus YGL167C, strain pmr1, hits give low values): 0.943
normalized growth (locus YGL173C, strain kem1, hits give low values): 0.977
normalized growth (locus YGL227W, strain vid30, hits give low values): 0.973
normalized growth (locus YGL240W, strain doc1, hits give low values): 0.939
normalized growth (locus YGL248W, strain PDE1, hits give low values): 0.967
normalized growth (locus YGL253W, strain hxk2, hits give low values): 0.971
normalized growth (locus YGR078C, strain PAC10, hits give low values): 0.964
normalized growth (locus YGR135W, strain pre9, hits give low values): 0.95
normalized growth (locus YGR229C, strain SMI1, hits give low values): 1.01
normalized growth (locus YGR252W, strain gcn5, hits give low values): 1.1
normalized growth (locus YHR013C, strain ard1, hits give low values): 0.926
normalized growth (locus YHR027C, strain rpn1, hits give low values): 0.945
normalized growth (locus YHR030C, strain SLT2, hits give low values): 0.963 and 1.06
normalized growth (locus YHR079C, strain IRE1 (second series), hits give low values): 0.968
normalized growth (locus YHR079C, strain IRE1, hits give low values): 1.04
normalized growth (locus YHR094C, strain hxt1, hits give low values): 0.961
normalized growth (locus YHR129C, strain ARP1, hits give low values): 0.966
normalized growth (locus YHR142W, strain chs7, hits give low values): 0.919
normalized growth (locus YHR200W, strain rpn10, hits give low values): 0.983
normalized growth (locus YIL066C, strain RNR3, hits give low values): 0.971
normalized growth (locus YIL073C, strain SPO22, hits give low values): 0.938
normalized growth (locus YIL125W, strain kgd1, hits give low values): 0.979
normalized growth (locus YIR030C, strain dcg1, hits give low values): 0.956
normalized growth (locus YJL092W, strain hpr5, hits give low values): 0.957
normalized growth (locus YJL095W, strain BCK1 (second series), hits give low values): 0.95
normalized growth (locus YJL095W, strain BCK1, hits give low values): 0.935 and 1.06
normalized growth (locus YJL115W, strain asf1, hits give low values): 0.939
normalized growth (locus YJL129C, strain trk1, hits give low values): 0.949
normalized growth (locus YJL134W, strain LCB3, hits give low values): 0.964
normalized growth (locus YJL154C, strain vps35, hits give low values): 0.959
normalized growth (locus YJL164C, strain tpk1, hits give low values): 0.929
normalized growth (locus YJL166W, strain qcr8, hits give low values): 0.955
normalized growth (locus YJL168C, strain set2, hits give low values): 0.965
normalized growth (locus YJL187C, strain SWE1 (second series), hits give low values): 0.967
normalized growth (locus YJL187C, strain SWE1, hits give low values): 0.954
normalized growth (locus YJR043C, strain POL32, hits give low values): 1.08
